From PubChem BioAssay (EPA / NIEHS) come the findings set out here.

Read-out in test [1]: Vascular cell adhesion molecule 1 (VCAM1), VCAM1 (gene 7412)
Nature of the test: BSK_4H_VCAM1: BioMAP Diversity Plus: 4H Assay for Vascular cell adhesion molecule 1 (VCAM1) Biomarker Activity (AID 2283033).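 Note: cell-surface VCAM-1 protein measured by ELISA.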 To be noted: primary human endothelial cells (HUVEC); actives raise or lower the signal. The gist of the method:
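Primary human umbilical vein endothelial cells were exposed to chemicals for 24 h, after which VCAM-1 was quantified by ELISA. Responses were fitted bidirectionally against DMSO as negative control and activity baseline.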

Read-out in test [2]: Interferon-gamma inducible Protein 10 (IP10), CXCL10 (gene 3627)
Nature of the test: BSK_BE3C_IP10: BioMAP Diversity Plus: BE3C Assay for Interferon-gamma inducible Protein 10 (IP10) Biomarker Activity (AID 2283034). The settings on record: primary human bronchial epithelial cells; actives raise or lower the signal. The gist of the method: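 Human primary bronchial epithelial cells were exposed to chemicals for 24 hours, after which IP-10 levels were measured by ELISA. Data were fitted bidirectionally against DMSO, which served as the negative control and activity baseline.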

Read-out in test [3]: Monokine induced gamma interferon (MIG), CXCL9 (gene 4283)
Nature of the test: BSK_BE3C_MIG: BioMAP Diversity Plus: BE3C Assay for Monokine induced gamma interferon (MIG) Biomarker Activity (AID 2283035).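 Note: MIG protein measured by ELISA in BE3C cultures after 24 h of dosing.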 To be noted: primary human bronchial epithelial cells; actives raise or lower the signal. The gist of the method:
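ELISA read-out of MIG in human lung bronchial epithelial primary cultures, 24 h post-dosing. Bidirectional curve fit vs DMSO baseline.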

Read-out in test [4]: Transforming growth factor beta 1 (TGFb1), TGFB1 (gene 7040)
Nature of the test: BSK_BE3C_TGFb1: BioMAP Diversity Plus: BE3C Assay for Transforming growth factor beta 1 (TGFb1) Biomarker Activity (AID 2283036). To be noted: primary human bronchial epithelial cells; actives raise or lower the signal. The gist of the method: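 Human primary bronchial epithelial cells (BE3C system) were dosed with chemical and TGF-b1 levels measured by ELISA at 24 h. Activity was fitted bidirectionally relative to DMSO negative control as baseline.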

Read-out in test [5]: Plasminogen activator inhibitor-1 (PAI1), SERPINE1 (gene 5054)
Briefly: BSK_BE3C_PAI1: BioMAP Diversity Plus: BE3C Assay for Plasminogen activator inhibitor-1 (PAI1) Biomarker Activity (AID 2283037). To be noted: primary human bronchial epithelial cells; actives raise or lower the signal. A digest of the protocol: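 Human primary bronchial epithelial cells were exposed to chemical for 24 h, then PAI-1 was quantified by ELISA. Activity was fitted bidirectionally relative to the DMSO negative control baseline.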

Read-out in test [6]: urokinase plasminogen activator (uPA), PLAU (gene 5328)
Nature of the test: BSK_BE3C_uPA: BioMAP Diversity Plus: BE3C Assay for urokinase plasminogen activator (uPA) Biomarker Activity (AID 2283038).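 Note: uPA protein level quantified by ELISA in cell cultures; uPA read one day after compound addition.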 To be noted: primary human bronchial epithelial cells; actives raise or lower the signal. The gist of the method: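 Bronchial epithelial cells (human, primary); chemical 24 h; uPA by ELISA; bidirectional fit vs DMSO. SRB (0.1%, after 10% TCA fixation, 560 nm) in parallel cultures for cytotoxicity.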

Read-out in test [7]: Urokinase-type plasminogen activator receptor (uPAR), PLAUR (gene 5329)
Briefly: BSK_BE3C_uPAR: BioMAP Diversity Plus: BE3C Assay for Urokinase-type plasminogen activator receptor (uPAR) Biomarker Activity (AID 2283039).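 Note: cells exposed to compound for one day before measurement.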 To be noted: primary human bronchial epithelial cells; actives raise or lower the signal. A digest of the protocol: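 Primary human bronchial epithelial cells were dosed with chemical and harvested 24 h later; uPAR was quantified by ELISA. Activity was fitted bidirectionally against DMSO as negative control and baseline.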

Read-out in test [8]: Interleukin-6 (IL6), IL6 (gene 3569)
Nature of the test: BSK_CASM3C_IL6: BioMAP Diversity Plus: CASM3C Assay for Interleukin-6 (IL6) Biomarker Activity for (AID 2283040). The settings on record: primary human coronary artery smooth muscle cells; actives raise or lower the signal.

Read-out in test [9]: Tissue plasminogen activator (tPA), PLAT (gene 5327)
Briefly: BSK_BE3C_tPA: BioMAP Diversity Plus: BE3C Assay for Tissue plasminogen activator (tPA) Biomarker Activity (AID 2283041).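 Note: tPA level quantified by ELISA one day after compound addition.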 To be noted: primary human bronchial epithelial cells; actives raise or lower the signal. A digest of the protocol:
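Human primary bronchial epithelial cells were dosed with chemical and tPA biomarker levels measured by ELISA 24 hours later. Activity was fitted bidirectionally against DMSO as negative control and baseline.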

Read-out in test [10]: Interleukin-8 (IL8), CXCL8 (gene 3576)
Nature of the test: BSK_CASM3C_IL8: BioMAP Diversity Plus: CASM3C Assay for Interleukin-8 (IL8) Biomarker Activity (AID 2283042).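 Note: IL-8 protein level quantified by ELISA.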 The settings on record: primary human coronary artery smooth muscle cells; actives raise or lower the signal.

Read-out in test [11]: Human Leukocyte Antigen - DR isotype (HLADR), HLA-DRA (gene 3122)
Briefly: BSK_CASM3C_HLADR: BioMAP Diversity Plus: CASM3C Assay for Human Leukocyte Antigen - DR isotype (HLADR) Biomarker Activity (AID 2283043).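 Note: cell-surface HLA-DR protein level quantified by ELISA.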 To be noted: primary human coronary artery smooth muscle cells; actives raise or lower the signal.

Read-out in test [12]: Macrophage colony-stimulating factor (MCSF), CSF1 (gene 1435)
Briefly: BSK_CASM3C_MCSF: BioMAP Diversity Plus: CASM3C Assay for Macrophage colony-stimulating factor (MCSF) Biomarker Activity (AID 2283044).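 Note: M-CSF protein amount quantified by ELISA after 24 h exposure.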 To be noted: primary human coronary artery smooth muscle cells; actives raise or lower the signal.

Read-out in test [13]: Low-density lipoprotein receptor (LDLR), LDLR (gene 3949)
Briefly: BSK_CASM3C_LDLR: BioMAP Diversity Plus: CASM3C Assay for Low-density lipoprotein receptor (LDLR) Biomarker Activity (AID 2283045).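 Note: LDLR protein level on the cell surface quantified by ELISA.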 The settings on record: primary human coronary artery smooth muscle cells; actives raise or lower the signal.

Read-out in test [14]: Monocyte Chemoattractant Protein-1 (MCP1), CCL2 (gene 6347)
Nature of the test: BSK_CASM3C_MCP1: BioMAP Diversity Plus: CASM3C Assay for Monocyte Chemoattractant Protein-1 (MCP1) Biomarker Activity (AID 2283046).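 Note: MCP-1 level quantified by ELISA 24 h after dosing.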 To be noted: primary human coronary artery smooth muscle cells; actives raise or lower the signal.

A short description of test [15]: BSK_CASM3C_Proliferation: Cell Proliferation Assessment in the BioMAP Diversity Plus: CASM3C Assay (AID 2283047).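 Note: sulforhodamine B total protein stain as relative cell number at 560 nm; sub-confluent cells exposed 48 h before staining; fitted both ways against DMSO so gain or loss of cell number.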 To be noted: primary human coronary artery smooth muscle cells.
Read-out in test [16]: Monokine induced gamma interferon (MIG), CXCL9 (gene 4283)
Briefly: BSK_CASM3C_MIG: BioMAP Diversity Plus: CASM3C Assay for Monokine induced gamma interferon (MIG) Biomarker Activity (AID 2283048). To be noted: primary human coronary artery smooth muscle cells; actives raise or lower the signal.

Read-out in test [17]: serum amyloid A (SAA), SAA1 (gene 6288)
Briefly: BSK_CASM3C_SAA: BioMAP Diversity Plus: CASM3C Assay for serum amyloid A (SAA) Biomarker Activity (AID 2283049).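 Note: SAA protein level quantified by ELISA.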 The settings on record: primary human coronary artery smooth muscle cells; actives raise or lower the signal.

The nature of test [18]: BSK_CASM3C_SRB: Viability Assessment in the BioMAP Diversity Plus: CASM3C Assay (AID 2283050).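 Note: total protein by SRB staining as cytotoxicity measure in parallel cultures.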 To be noted: primary human coronary artery smooth muscle cells.
Read-out in test [19]: Thrombomodulin, THBD (gene 7056)
Nature of the test: BSK_CASM3C_Thrombomodulin: BioMAP Diversity Plus: CASM3C Assay for Thrombomodulin Biomarker Activity (AID 2283051).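 Note: thrombomodulin protein level measured by ELISA 24 h after dosing.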 To be noted: primary human coronary artery smooth muscle cells; actives raise or lower the signal.

Read-out in test [20]: Tissue Factor, F3 (gene 2152)
Nature of the test: BSK_CASM3C_TissueFactor: BioMAP Diversity Plus: CASM3C Assay for Tissue Factor Biomarker Activity (AID 2283052).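 Note: cell surface tissue factor protein level read by ELISA.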 The settings on record: primary human coronary artery smooth muscle cells; actives raise or lower the signal.

Calls of active or inactive are those of the source. Rule for the calls: active = hit-call score of the fitted dose curve at least 0.9, where 1 is the maximum; inactive = score below 0.9.

As to `CCN(CC)C(=O)N(CC)CC`, the result in [1], in test [2], in [3], in [4], in test [5] and in test [6] was inactive. Also, the result in test [7], in test [8], in test [9], in [10], in test [11] and in test [12] was inactive. For the same compound, the result in test [13], in test [14], in test [15], in test [16], in [17] and in [18] was inactive. Also, the result in test [19] and in [20] was inactive.

In the case of `c1ccc2cc(Nc3ccc(Nc4ccc5ccccc5c4)cc3)ccc2c1`, the outcome in test [1], in test [2], in test [3], in [4], in test [5] and in [6] was inactive. Also, the outcome in test [7], in test [8], in test [9], in [10], in test [11] and in test [12] was inactive. The result in test [13], in [14], in test [15], in test [16], in [17] and in [18] was inactive. For the same compound, the result in test [19] and in test [20] was inactive.

As to `C[C@@H]1CCN(C(=O)[C@H](CCCN=C(N)N)NS(=O)(=O)c2cccc3c2NC[C@H](C)C3)[C@@H](C(=O)O)C1`, the result in [1], in test [2], in test [3], in [4], in test [5] and in test [6] was inactive. The outcome in test [7], in test [8], in test [9], in [10], in test [11] and in [12] was inactive. The result in [13], in [14], in [15], in test [16], in test [17] and in test [18] was inactive. The result in test [19] and in [20] was inactive.

Turning to `CCCCOC(=O)CCCCCCCC(=O)OCCCC`, the result in test [1], in test [2], in test [3], in test [4], in test [5] and in [6] was inactive. Further, the outcome in [7], in test [8], in [9], in [10], in test [11] and in test [12] was inactive. Also, the outcome in [13], in [14], in test [15], in [16], in test [17] and in test [18] was inactive. For the same compound, the result in [19] and in test [20] was inactive.

One may read the AC50 as the concentration giving half of the maximal activity seen. In the case of `C=C(C)C(=O)OCCOCCOCCOCCOC(=O)C(=C)C`, the result in test [1], in test [2], in [3], in test [4], in test [5] and in test [6] was inactive. For the same compound, the result in test [7], in [8], in test [9], in [10], in [12] and in [13] was inactive. Also, the outcome in [14], in test [15], in [16], in test [17], in [18] and in test [19] was inactive. In addition, the result in test [20] was inactive. The AC50 in test [11] was 1440 nM (active).

Consider `O=C1OC[C@H](Cc2cccc(O)c2)[C@H]1Cc1cccc(O)c1`, for which the result in [1], in test [2], in test [3], in [4], in [5] and in test [6] was inactive. Also, the result in test [7], in [8], in [9], in test [10], in [11] and in test [12] was inactive. Also, the outcome in test [13], in [14], in test [15], in test [16], in [17] and in test [18] was inactive. Besides, the result in test [19] and in test [20] was inactive.
